Source: PubChem BioAssay (NCI)
Compounds without any hit were thinned out: in the full panel of roughly 83,000, 20% have a hit.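 Method: cells in 96-well plates; compound added at one concentration; 48 h incubation; percent growth measured; values under 10 scored active.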 Unmarked numbers belong to inactive results. Active and inactive are the calls of the source.

system: HT29 colon; experiment: NCI-60 one-dose screen, 48 h (100 = growth as untreated, 0 = no growth, -100 = all killed); conditions: 10 µM

Structure (SMILES)	growth
Cc1ccccc1N=C(c1ccccc1)C1C(=O)c2ccccc2C1=O	75.9%
O=c1[nH]cc(Cl)cc1O	97.3%
CC(C)OC(C(=O)O)c1ccccc1 (centres undefined)	109%
CCCOC(=O)C(O)c1ccccc1 (centres undefined)	103%
COc1ccccc1NC(=O)c1cc2cc(Br)ccc2cc1O	72.8%
OCCN1CCOCC1	110%
OCC1OC(OC2C(O)C(CO)OC2(CO)OC2OC(CO)C(O)C(O)C2O)C(O)C(O)C1O (centres undefined)	102%
Cc1ccc(Cl)cc1NC(=O)N(C)CCO	133%
CCOC(=O)C(O)C(O)C(=O)OCC (centres undefined)	105%
O=c1cc(-c2ccccc2)nc2cc(-c3ccco3)[nH]n12	102%
S=c1[nH]ccn1-c1ccccc1Cl	104%
C[N+](C)(C)C(=O)c1ccccc1	104%
CCc1ccc(/C(C#N)=C/C=C/c2ccccc2)cc1	-5.6% (active)
O=C(O)c1ccnc(Br)c1	110%
S=c1nn[nH]c2ccccc12	112%
O=[N+]([O-])c1ccc(CO)cc1	108%
O=C1C=C(O)C(=O)C=C1O	105%
C#Cc1cccc(NC(=O)c2ccc(Cl)cc2Cl)c1	100%

system: SNB-75 CNS; experiment: as above; conditions: 10 µM

Structure (SMILES)	growth
COc1cccc(O)c1O	56.3%
CC(=O)/C(Cc1ccccc1)=N/O	89.2%
C=CCNC(=O)c1ccc(OC)cc1	117%
C/C(=N/NC(N)=O)c1ccco1	91.5%
COCCOC(=O)c1ccc(C(C)C)cc1	86.9%
C[N+](C)=c1ccc2nc3c(cc(Nc4ccccc4)c4ccccc43)oc-2c1	86.7%
Cc1cccc(CO)c1	95.1%
Nc1nc(N)c(N=Nc2ccc(C(=O)O)cc2)c(N)n1	103%
COCCOCCCl	95.9%
Nc1ncnc2[nH]ncc12	33.3%
O=[N+]([O-])c1ccc(-c2ncc(-c3ccc(Br)cc3)o2)cc1	122%
CCOC(=O)CSc1c([N+](=O)[O-])ncn1C	98.4%
CC(C)(O)C#CC#CC(C)(C)O	94%
COc1cc(C2NC(=O)C(C#N)=C(Nc3cccc(C)c3)S2)ccc1O (centres undefined)	89.6%
CCOC(=O)Nc1nn[nH]n1	94.8%
O=C(NN=C1CCCCC1)C(=O)NN=C1CCCCC1	103%
O=C(CCl)Nc1ccc2c(c1)C(=O)c1ccc(NC(=O)CCl)cc1C2=O	-55.4% (active)
CCCCOC(=O)c1ccc(C(C)C)cc1	84.3%
O=C(NC1CCCCC1)OCc1c(COC(=O)NC2CCCCC2)c(-c2ccc(Cl)c(Cl)c2)n2c1CCC2	15.7%

Structure (SMILES)	growth
N#CCCN(CCCN1CCOCC1)CN1C(=O)c2ccccc2C1=O	87.7%
Cc1ccccc1N=C(c1ccccc1)C1C(=O)c2ccccc2C1=O	90%
O=c1[nH]cc(Cl)cc1O	93.1%
CC(C)OC(C(=O)O)c1ccccc1 (centres undefined)	78.2%
CCCOC(=O)C(O)c1ccccc1 (centres undefined)	96.7%
COc1ccccc1NC(=O)c1cc2cc(Br)ccc2cc1O	12.4%
OCCN1CCOCC1	90.4%
OCC1OC(OC2C(O)C(CO)OC2(CO)OC2OC(CO)C(O)C(O)C2O)C(O)C(O)C1O (centres undefined)	86.1%
Cc1ccc(Cl)cc1NC(=O)N(C)CCO	126%
CCOC(=O)C(O)C(O)C(=O)OCC (centres undefined)	99%
O=c1cc(-c2ccccc2)nc2cc(-c3ccco3)[nH]n12	79.4%
S=c1[nH]ccn1-c1ccccc1Cl	95.4%
C[N+](C)(C)C(=O)c1ccccc1	94.8%
CCc1ccc(/C(C#N)=C/C=C/c2ccccc2)cc1	0.0202% (active)
O=C(O)c1ccnc(Br)c1	89.5%
S=c1nn[nH]c2ccccc12	96.4%
O=[N+]([O-])c1ccc(CO)cc1	108%
O=C1C=C(O)C(=O)C=C1O	95.1%
C#Cc1cccc(NC(=O)c2ccc(Cl)cc2Cl)c1	106%

system: SNB-19 CNS; experiment: as above; conditions: 10 µM

Structure (SMILES)	growth
COc1cccc(O)c1O	65.1%
CC(=O)/C(Cc1ccccc1)=N/O	98.9%
C=CCNC(=O)c1ccc(OC)cc1	92.1%
C/C(=N/NC(N)=O)c1ccco1	101%
COCCOC(=O)c1ccc(C(C)C)cc1	106%
C[N+](C)=c1ccc2nc3c(cc(Nc4ccccc4)c4ccccc43)oc-2c1	57.2%
Cc1cccc(CO)c1	107%
Nc1nc(N)c(N=Nc2ccc(C(=O)O)cc2)c(N)n1	95.1%
COCCOCCCl	103%
Nc1ncnc2[nH]ncc12	71.3%
O=[N+]([O-])c1ccc(-c2ncc(-c3ccc(Br)cc3)o2)cc1	99.9%
CCOC(=O)CSc1c([N+](=O)[O-])ncn1C	99.6%
CC(C)(O)C#CC#CC(C)(C)O	112%
COc1cc(C2NC(=O)C(C#N)=C(Nc3cccc(C)c3)S2)ccc1O (centres undefined)	102%
CCOC(=O)Nc1nn[nH]n1	99.5%
O=C(NN=C1CCCCC1)C(=O)NN=C1CCCCC1	110%
O=C(CCl)Nc1ccc2c(c1)C(=O)c1ccc(NC(=O)CCl)cc1C2=O	-45.3% (active)
CCCCOC(=O)c1ccc(C(C)C)cc1	105%
O=C(NC1CCCCC1)OCc1c(COC(=O)NC2CCCCC2)c(-c2ccc(Cl)c(Cl)c2)n2c1CCC2	44.5%

Structure (SMILES)	growth
N#CCCN(CCCN1CCOCC1)CN1C(=O)c2ccccc2C1=O	110%
Cc1ccccc1N=C(c1ccccc1)C1C(=O)c2ccccc2C1=O	97.1%
O=c1[nH]cc(Cl)cc1O	105%
CC(C)OC(C(=O)O)c1ccccc1 (centres undefined)	99.5%
CCCOC(=O)C(O)c1ccccc1 (centres undefined)	107%
COc1ccccc1NC(=O)c1cc2cc(Br)ccc2cc1O	27.3%
OCCN1CCOCC1	102%
OCC1OC(OC2C(O)C(CO)OC2(CO)OC2OC(CO)C(O)C(O)C2O)C(O)C(O)C1O (centres undefined)	102%
Cc1ccc(Cl)cc1NC(=O)N(C)CCO	101%
CCOC(=O)C(O)C(O)C(=O)OCC (centres undefined)	103%
O=c1cc(-c2ccccc2)nc2cc(-c3ccco3)[nH]n12	95.8%
S=c1[nH]ccn1-c1ccccc1Cl	102%
C[N+](C)(C)C(=O)c1ccccc1	102%
CCc1ccc(/C(C#N)=C/C=C/c2ccccc2)cc1	59.5%
O=C(O)c1ccnc(Br)c1	103%
S=c1nn[nH]c2ccccc12	95.9%
O=[N+]([O-])c1ccc(CO)cc1	105%
O=C1C=C(O)C(=O)C=C1O	104%
C#Cc1cccc(NC(=O)c2ccc(Cl)cc2Cl)c1	97.3%
